The record followed here is PubChem BioAssay AID2384 (Southern Research Specialized Biocontainment Screening …, 2010).

Out of some 2,300 compounds screened, about 1,100 (48%) were called active. The rule behind the calls is not given here. So high a share suggests a set chosen from earlier hits. Some of the results follow. Measured potencies and affinities stand elsewhere.

The assay in a line: inhibitors in S. typhi counter-screen strain, dose response, counter-screen for PhoP regulon inhibitor project, fluorescence, 4 h (AID 2384). The note with it: S. typhi GFP reporter counter-screen; series mostly up to 150 µM; inhibition: at the top concentration. Background: Counterscreens check selectivity or assay interference.
Take `COC(=O)C1=C(C)N(CC2CC2)C(=O)N[C@H]1c1ccc(Br)cc1`: the inhibition (as a rule, the relative decrease from the control value, in per cent) is 11.5% (inactive). In the case of `COC(=O)C1=C(C)N(Cc2ccco2)C(=O)N[C@H]1c1ccc(Br)cc1`, the “inhibition” value is -1.77% (inactive). Consider `CC(C)CC(c1nnnn1Cc1ccco1)N1CCN(c2cccc(Cl)c2)CC1` (centres undefined), for which the “inhibition” value was -13% (inactive).

With `CCCC(C(=O)NCC1CCCO1)N(Cc1ccco1)C(=O)CNS(=O)(=O)c1ccc(F)cc1` (centres undefined), the “inhibition” value was -8.97% (inactive). `Cc1c(C2(O)C(=O)Nc3ccc(F)cc32)c(=O)n(-c2ccccc2)n1C` (centres undefined): the “inhibition” value was -5.34% (inactive). For `Nc1nn2cc(-c3ccccc3)nc2c2ccccc12`, the “inhibition” value is 15.4% (inactive). Next, `Nc1nc2ccccc2cc1-c1cccs1`: 12.7% (inactive); `Nc1ccc(N=Nc2ccccc2)c(N)n1`: 22.1% (inactive). Consider `Cc1ccc(CN2C3=NCCN3c3ccccc32)cc1`, for which the “inhibition” value was 29.4% (inactive). Take `Cc1cccc(CN2C3=NCCCN3c3ccccc32)c1`: the “inhibition” value was 15.7% (inactive). On to `O=C(COc1ccc(Cl)cc1)N1CCCCC1`, for which the “inhibition” value was 9.39% (inactive). Take `O=C(CSc1ccc(Cl)cc1)c1ccco1`: the “inhibition” value was 26.8% (inactive). For the compound `CC(C)(C)NC(=O)/C=C/c1ccc(C(F)(F)F)cc1`, the “inhibition” value was -6.9% (inactive).

With `CC(=O)C1C(c2ccc(OC(F)F)cc2)NC(=O)NC1(O)C(F)(F)F` (centres undefined), the “inhibition” value is -15.1% (inactive). The result for `c1ccc2c(SCc3cn4ccccc4n3)nncc2c1` reads 4.71% (inactive); that for `O=C(Cn1c(C(F)(F)F)nc2ccccc21)NCCCN1CCOCC1`, -3.11% (inactive); that for `Cc1cccc(N(C(=O)CCC(=O)Nc2ccccn2)C(C(=O)NC(C)C)c2ccc(O)cc2)c1` (centres undefined), 15% (inactive).

As for `CC(C(=O)NC1CCCCC1)N1CCN(C)CC1` (centres undefined), the “inhibition” value was 1.49% (inactive).

For `O=C(CCS(=O)(=O)c1ccccc1)Nc1ccc2c(c1)C(=O)NC2=O`, the “inhibition” value was -16.3% (inactive). For `CCCCCCNC1=NCCS1`, the “inhibition” value was 27.9% (inactive).

`CC(=O)Cc1nsc(NC(=O)c2csc3c2CCCC3)n1`: the “inhibition” value was 28% (inactive). Consider `C[N+](C)(CCCCCC[N+](C)(C)CCCN1C(=O)c2cccc3cccc(c23)C1=O)CCCN1C(=O)c2cccc3cccc(c23)C1=O`, for which the “inhibition” value is 28.2% (inactive). The result for `CCOC(=O)CNC(=O)Cn1c(C)cc2ccccc2c1=O` reads 12.6% (inactive); that for `CCn1c(=N)n(CC(=O)c2ccc(OC)cc2)c2ccccc21`, 31.4% (inactive). Take `Cc1ccc(-n2c(=O)c3sccc3n(CC(=O)NC3CCCCC3)c2=O)cc1`: the “inhibition” value was 15.9% (inactive). Take `COc1ccc(/C=N/NC(=O)c2cc3c(OC)ccc(OC)c3[nH]2)cc1O`: the “inhibition” value was -4.36% (inactive). The result for `O=C(CSc1nnc(-c2cccnc2)n1Cc1ccco1)c1ccc2ccccc2c1` reads -19.2% (inactive); that for `Cc1cc(NCCCn2ccnc2)n2ncc(-c3ccccc3)c2n1`, 8.67% (inactive). For the compound `Cc1ccccc1Cn1c(=O)n(CCCC(=O)NCc2ccco2)c(=O)c2ccccc21`, the “inhibition” value was -18.6% (inactive).

As for `Cc1cc(C)nc(SCC(=O)NCc2ccco2)n1`, the “inhibition” value was 9.9% (inactive).

In the case of `COc1ccc(CNCCc2c[nH]c3ccccc23)c(OC)c1C`, the “inhibition” value is 9.27% (inactive).

As for `COc1ccccc1NC(=O)Cn1c(=O)n(CCc2c[nH]c3ccccc23)c(=O)c2cccnc21`, the “inhibition” value was 26.1% (inactive).

Consider `CCOC(=O)Cn1c(=O)oc2cc(S(=O)(=O)NCC3CCCO3)ccc21` (centres undefined), for which the “inhibition” value was -17.4% (inactive). In the case of `Cc1ccc(N2CC(C(=O)OCc3ccccc3F)CC2=O)cc1` (centres undefined), the “inhibition” value is 1.86% (inactive). For `C=C(C)Cn1c(SCC#N)nc2ccccc2c1=O`, the “inhibition” value is -22.7% (inactive).

Consider `Cc1cc(C(F)F)n2nc(C(=O)Nc3cc(C)on3)nc2n1`, for which the “inhibition” value is 15.3% (inactive). As to `CCc1nc(C)ccc1OCC(=O)N(CC)CC`, the “inhibition” value was -8.77% (inactive).

Turning to `CNS(=O)(=O)c1cccc(C(=O)OCc2cc(=O)oc3c(C)c(O)ccc23)c1`, the “inhibition” value was 1.59% (inactive). As for `[O-][n+]1onc2c1CCc1[nH]c(-c3ccccc3)nc1-2`, the “inhibition” value was -7.84% (inactive). The result for `CN(C)C(/C=C/Nc1ccc(F)cc1F)=C(C#N)C#N` reads 5.93% (inactive). Regarding `CC(=O)Nc1cccc(NS(=O)(=O)Cc2ccc(Cl)cc2)c1`, the “inhibition” value is 1.33% (inactive).

As to `CC(=O)Nc1cccc(NC(=O)Nc2ccc(C)c(Cl)c2)c1`, the “inhibition” value was 9.85% (inactive).

`O=C(Cn1c(=O)oc2ccccc21)N1CCN(c2ccc(N3CCOCC3)nn2)CC1`: the “inhibition” value is -8.66% (inactive). For the compound `CCn1c(SCC(=O)Nc2oc(-c3ccccc3)c(-c3ccccc3)c2C#N)nnc1-c1ccco1`, the “inhibition” value was -4.5% (inactive). In the case of `O=C(O)Cn1c(=O)c2c3c(sc2n(Cc2ccccc2F)c1=O)CCCC3`, the “inhibition” value is 4.22% (inactive). For `Cc1cc(N2CCCCC2)c(F)cc1[N+](=O)[O-]`, the “inhibition” value is 1.62% (inactive). Consider `O=C1CCCC(=O)N1c1ccc(N2CCOCC2)c([N+](=O)[O-])c1`, for which the “inhibition” value is -18.8% (inactive). Regarding `Cc1cnc(NC(=O)CN2C(=O)C3CC=CCC3C2=O)s1` (centres undefined), the “inhibition” value was 9.52% (inactive). For `O=C(Nc1ccccc1)c1ccc2nsnc2c1`, the “inhibition” value is -11.4% (inactive). Regarding `Cc1ccccc1N1C(N)=NC(N)=NC1(C)C`, the “inhibition” value was -17.2% (inactive). In the case of `COC(=O)C(NC(C)=O)(Nc1nc2c(s1)CCCC2)C(F)(F)F` (centres undefined), the “inhibition” value was -34.8% (inactive). In the case of `CCOC(=O)CSc1nc(-c2ccccc2)nc2ccccc12`, the “inhibition” value is 4.75% (inactive). As to `Cc1[nH]c2ccccc2c1/C=C/c1nc2ccccc2c(=O)[nH]1`, the “inhibition” value is -58.7% (inactive). The result for `COc1ccc(CCn2c(=N)c(C(=O)NCC3CCCO3)cc3c(=O)n4ccccc4nc32)cc1` (centres undefined) reads -24.6% (inactive); that for `COc1ccc(Cn2c(=N)c(C(=O)NCC3CCCO3)cc3c(=O)n4ccccc4nc32)cc1` (centres undefined), 14.7% (inactive).

Consider `COc1ccccc1Nc1nc(NCC2CCCO2)c2ccccc2n1` (centres undefined), for which the “inhibition” value was -17.3% (inactive). Next, `c1ccc2oc(-c3csc(NCC4CCCO4)n3)cc2c1` (centres undefined): 14.7% (inactive); `COc1ccc(Nc2nnc(SCC3CCCO3)s2)cc1` (centres undefined): -2.81% (inactive).

Turning to `O=S(=O)(c1ccccc1)c1nc(-c2cccs2)oc1NCC1CCCO1` (centres undefined), the “inhibition” value is 1.69% (inactive).
